# According to PubChem BioAssay (Tox21):
# Records with an inconclusive call do not appear. Unmarked numbers belong to inactive results. Active and inactive are the calls of the source. Unless noted, the call rests on the fitted dose curve; in most records, active means well fitted curve in the direction sought with a large enough effect in the repeat runs; inconclusive means weak or mixed curves; inactive means no such curve, though single readings can be large; an effect the other way counts as inactive or inconclusive.
# Test system: not listed separately
# Assay: qHTS assay to identify small molecule agonists of the peroxisome proliferator-activated receptor delta (PPARd) signaling pathway - cell viability counter screen (AID 743211); further: potency means the concentration at half of the fitted maximal effect; nearly all actives have a fitted effect of over 55% in size
# Conditions: PPARd-bla HEK293H viability, CellTiter-Glo luminescence, 17 h; series mostly up to 62.6 µM; activity change, negative = cytotoxicity: at the top concentration
# Procedure, shortened: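 Following 5 h plating at 37 C and 5% CO2, PPARd UAS-bla HEK293H cells took up test compounds for 17 h. Viability was quantified by luminescence 30 min after CellTiter-Glo addition at room temperature.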
row,SMILES,Potency
1,Cc1c(-c2ccc(O)cc2)n(Cc2ccc(OCCN3CCCCCC3)cc2)c2ccc(O)cc12,26.6 µM (active)
2,CCN(CC)c1ccc(N)cc1,44.8 µM (active)
3,Cc1oc(-c2ccccc2)nc1CCOc1ccc(C[C@H](Nc2ccccc2C(=O)c2ccccc2)C(=O)O)cc1,34.7 µM (active)

# Test system: not listed separately
# Assay: qHTS assay to identify small molecule antagonists of the peroxisome proliferator-activated receptor delta (PPARd) signaling pathway - cell viability counter screen (AID 743213); further: potency means the concentration at half of the fitted maximal effect; nearly all actives have a fitted effect of over 50% in size
# Conditions: PPARd-bla HEK293H viability, CellTiter-Glo luminescence, 17 h; series mostly up to 62 µM; viability change, negative = cytotoxic: at the top concentration
# Procedure, shortened: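 In this counter screen, HEK293H cells carrying a UAS-beta-lactamase reporter are co-treated with test compounds and 300 nM L165041 (final) for 17 h at 37 C; cell viability is quantified by CellTiter-Glo luminescence.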
row,SMILES,Potency
1,CCCCCCCCCCCCN(CCO)CCO,48.8 µM (active)
2,Cc1c(-c2ccc(O)cc2)n(Cc2ccc(OCCN3CCCCCC3)cc2)c2ccc(O)cc12,26.6 µM (active)
3,CCN(CC)c1ccc(N)cc1,31.7 µM (active)
4,Cc1oc(-c2ccccc2)nc1CCOc1ccc(C[C@H](Nc2ccccc2C(=O)c2ccccc2)C(=O)O)cc1,21.9 µM (active)

# Test system: not listed separately
# Assay: qHTS assay to identify small molecule agonists of the farnesoid-X-receptor (FXR) signaling pathway - cell viability counter screen (AID 743218); further: potency means the concentration at half of the fitted maximal effect; nearly all actives have a fitted effect of over 45% in size
# Conditions: FXR-bla HEK293T viability, CellTiter-Glo luminescence, 16 h; series mostly up to 62.6 µM; viability change, negative = cytotoxic: at the top concentration
# Procedure, shortened: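 In GeneBLAzer FXR-UAS-bla HEK 293T cells, compounds act for 16 h at 37 C. Cell viability is then scored in the reporter wells by CellTiter-Glo, 30 min at RT, luminescence.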
row,SMILES,Potency
1,COc1ccccc1OCCNCC(O)COc1cccc2[nH]c3ccccc3c12 (stereo unspecified),26.6 µM (active)
2,CCCCCCCCCCCCN(CCO)CCO,54.7 µM (active)
3,Cc1c(-c2ccc(O)cc2)n(Cc2ccc(OCCN3CCCCCC3)cc2)c2ccc(O)cc12,29.8 µM (active)
4,Cc1oc(-c2ccccc2)nc1CCOc1ccc(C[C@H](Nc2ccccc2C(=O)c2ccccc2)C(=O)O)cc1,34.7 µM (active)

# Test system: not listed separately
# Assay: qHTS assay to identify small molecule antagonists of the vitamin D receptor (VDR) signaling pathway - cell viability counter screen (AID 743225); further: nearly all actives have a fitted effect of over 50% in size; further: potency means the concentration at half of the fitted maximal effect; on viability change, negative = cytotoxic: on the % scale 0 is the no-effect control and ±100 the full control effect
# Conditions: VDR-bla HEK293T viability, CellTiter-Glo luminescence, 16 h; series mostly up to 61 µM; viability change, negative = cytotoxic: at the top concentration
# Procedure, shortened: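 In this counter screen, VDR-bla HEK 293T cells receive test compound plus 3 nM final calcitriol for 16 h at 37C. Room-temperature steps of 2 h with the beta-lactamase substrate, then 30 min with CellTiter-Glo, precede the luminescence read.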
SMILES,Potency,"viability change, negative = cytotoxic"
CCCCCCCCCCCCN(CCO)CCO,43.5 µM (active),–
CCN(CC)c1ccc(N)cc1,–,-15.6% [at 78.8 µM]
Cc1oc(-c2ccccc2)nc1CCOc1ccc(C[C@H](Nc2ccccc2C(=O)c2ccccc2)C(=O)O)cc1,19.5 µM (active),–

# Test system: not listed separately
# Assay: qHTS assay to identify small molecule agonists of the endoplasmic reticulum stress response signaling pathway - cell viability counter screen (AID 1159517; calls by dose curve; further: nearly all actives have a fitted effect of over 50% in size; further: potency means the concentration at half of the fitted maximal effect;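 on activity change, negative = cytotoxicity: HeLa cells carrying an ER stress response element beta-lactamase reporter; on the % scale 0 is the no-effect control and ±100 the full control effect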)
# Conditions: ESRE-bla HeLa viability, CellTiter-Glo luminescence, 5 h; series mostly up to 61 µM; activity change, negative = cytotoxicity: at the top concentration
# Procedure, shortened: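 Luminescence readout: CellTiter-Glo, 30 min RT, same wells as the ESRE-bla reporter read. HeLa ESRE-bla, 1,500 cells/well, o/n 37 C; cpd 5 hr 37 C/5% CO2.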
SMILES,"activity change, negative = cytotoxicity",Potency
COc1ccccc1OCCNCC(O)COc1cccc2[nH]c3ccccc3c12 (stereo unspecified),-0.244%,–
CCCCCCCCCCCCN(CCO)CCO,–,43.5 µM (active)
Cc1c(-c2ccc(O)cc2)n(Cc2ccc(OCCN3CCCCCC3)cc2)c2ccc(O)cc12,-10.5%,–
CCN(CC)c1ccc(N)cc1,20.4% [at 78.8 µM],–
Cc1oc(-c2ccccc2)nc1CCOc1ccc(C[C@H](Nc2ccccc2C(=O)c2ccccc2)C(=O)O)cc1,–,54.9 µM (active)

# Test system: not listed separately
# Assay: qHTS assay to identify small molecule antagonists of the retinoid-related orphan receptor gamma (ROR-gamma) signaling pathway - cell viability counter screen (AID 1159520); further: on the % scale 0 is the no-effect control and ±100 the full control effect; nearly all actives have a fitted effect of over 50% in size
# Conditions: Tet-on RORgamma CHO cells viability, ATP luminescence, 16 h; series mostly up to 92.4 µM; activity, negative = cytotoxicity: at the top concentration
# Procedure, shortened: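 Tet-on ROR gamma CHO cells (1,000/well) were plated 4 hr, given compounds in DMSO for 2 hr at 37 C, then induced with 1 uM final doxycycline for 16 hr. Viability was read as ATP by CellTiter-Glo luminescence after 30 min.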
row,SMILES,"activity, negative = cytotoxicity"
1,CCc1cccc(CC)c1N(COC)C(=O)CS(=O)(=O)O,0.507%
2,CCCCCCS,3.3%
3,Cc1cc(=O)[nH]c(=O)[nH]1,0.886%
4,CCc1cccc(CC)c1NC(=O)C(=O)O,7.69%
5,CCC(C)c1ccccc1 (stereo unspecified),10.1%
6,CC(=O)c1ccccc1N,0.319%
7,CC1(C)COCN1,0.402%
8,CC(C)=CCCC(C)CCOC(=O)C(C)C (stereo unspecified),4.68%
9,Clc1cc(Cl)c(-c2c(Cl)c(Cl)cc(Cl)c2Cl)cc1Cl,-6.99% [at 42.5 µM]
10,O=c1cccc[nH]1,3.65%
11,CCCCCCCOC(=O)c1ccccc1C(=O)OCCCCCCC,-1.27%
12,CC(C)C(=O)OCc1ccccc1,-16.8%
13,C=CC(=C)CC/C=C(\C)CCC=C(C)C,3.07% [at 19 µM]
14,CCc1c(Br)c(Br)c(Br)c(Br)c1Br,0.485%
15,CCCCCCCCC(C)=O,7.06%
16,CN(C)CCN1CCOCC1,10.6%

row,SMILES,"activity, negative = cytotoxicity"
1,CCc1ccc(C)nc1,1.3%
2,CCCCCCCC(C)=O,4.13%
3,CC(C)=CCCC(C)O (stereo unspecified),7%
4,COc1ccc(C#N)cc1,3.58%
5,CCOC(=O)CC(C)O (stereo unspecified),0.263%
6,CO[Si](CCC1CCC2OC2C1)(OC)OC (stereo unspecified),7.06%
7,c1cc[nH]c1,7.26%
8,O=S(=O)(O)c1cc(S(=O)(=O)O)c2ccc3c(S(=O)(=O)O)cc(S(=O)(=O)O)c4ccc1c2c43,3.7% [at 19 µM]
9,OCCCS,2.03%
10,C=CC(C)C#N (stereo unspecified),-1.96%
11,C=CC(=O)OCCN(CC)CC,6.75%
12,COc1cccc(OC)c1O,0.604%
13,CS(C)(=O)=O,5.1%
14,OCCN1CN(CCO)CN(CCO)C1,-13%
15,C/C=C/CO,5.16%

# Biological target: Nuclear receptor ROR-gamma (Homo sapiens) (UniProt P51449)
# Assay: qHTS assay to identify small molecule antagonists of the retinoid-related orphan receptor gamma (ROR-gamma) signaling pathway (AID 1159521)
# Conditions: Tet-on RORgamma CHO cells, RORE-luciferase, 16 h; series mostly up to 92.4 µM; activity change, negative = inhibition: at the top concentration
# Procedure, shortened: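 Screening format: cell-based luciferase reporter in CHO cells with doxycycline-inducible RORγ. Compound pre-exposure lasts 2 h, doxycycline is 1 uM final, induction runs 16 h at 37 C, and ONE-Glo luminescence is read.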
row,SMILES,"activity change, negative = inhibition"
1,CCc1cccc(CC)c1N(COC)C(=O)CS(=O)(=O)O,7.59%
2,CCCCCCS,-2.7%
3,Cc1cc(=O)[nH]c(=O)[nH]1,13.3%
4,CCc1cccc(CC)c1NC(=O)C(=O)O,19.2%
5,CCC(C)c1ccccc1 (stereo unspecified),9.52%
6,CC(=O)c1ccccc1N,17.7%
7,CC1(C)COCN1,0.722%
8,CC(C)=CCCC(C)CCOC(=O)C(C)C (stereo unspecified),-2.76%
9,Clc1cc(Cl)c(-c2c(Cl)c(Cl)cc(Cl)c2Cl)cc1Cl,-18.7% [at 42.5 µM]
10,O=c1cccc[nH]1,3.33%
11,CCCCCCCOC(=O)c1ccccc1C(=O)OCCCCCCC,1.28%
12,CC(C)C(=O)OCc1ccccc1,14.5%
13,C=CC(=C)CC/C=C(\C)CCC=C(C)C,0.326% [at 19 µM]
14,CCc1c(Br)c(Br)c(Br)c(Br)c1Br,-3.26%
15,CCCCCCCCC(C)=O,-2.98%
16,CN(C)CCN1CCOCC1,13.6%

row,SMILES,"activity change, negative = inhibition"
1,CCc1ccc(C)nc1,5.6%
2,CCCCCCCC(C)=O,9.46%
3,CC(C)=CCCC(C)O (stereo unspecified),-12.1%
4,COc1ccc(C#N)cc1,0.615%
5,CCOC(=O)CC(C)O (stereo unspecified),0.986%
6,CO[Si](CCC1CCC2OC2C1)(OC)OC (stereo unspecified),7.38%
7,c1cc[nH]c1,0.412%
8,O=S(=O)(O)c1cc(S(=O)(=O)O)c2ccc3c(S(=O)(=O)O)cc(S(=O)(=O)O)c4ccc1c2c43,12.6% [at 19 µM]
9,OCCCS,11.6%
10,C=CC(C)C#N (stereo unspecified),-4.55%
11,C=CC(=O)OCCN(CC)CC,5.57%
12,COc1cccc(OC)c1O,2.16%
13,CS(C)(=O)=O,5.99%
14,OCCN1CN(CCO)CN(CCO)C1,42.6%
15,C/C=C/CO,-7.78%
